This passage reports growth inhibition, inhibition and outcome results from PubChem BioAssay.

A short description of assay [1]: antimalarial activity against Dd2 strain (AID 2302;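 active = growth inhibition above 50% at the single 2 µM test dose, taken to imply half-maximal potency below 2 µM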;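 also: 0% = DMSO untreated growth and 100% = chloroquine plus artemisinin killed control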). To be noted: P. falciparum Dd2 in RBCs, LDH growth readout, 72 h; at 2 µM; hits give high values.
Assay [2] can be described thus: HepG2 cytotoxicity, primary screen, cytotoxicity control for P. falciparum antimalarial project, cell-based, ATP luminescence (AID 2303;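 active = inhibition above 50%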;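 also: 0% = DMSO wells and 100% = digitonin-killed cells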). To be noted: HepG2 viability, 24-48 h, at 10 µM, hits give high values.
Assay [3] deals with L-lactate dehydrogenase (Plasmodium falciparum (isolate CDC / Honduras)) (UniProt Q27743). Description: PfLDH activity inhibition – cell lysate, 3D7 strain, counter-screen for P. falciparum growth inhibition project (AID 2304).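 Also: 0% = vehicle and 100% = reference inhibitor.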 As to conditions: P. falciparum 3D7 crude extract, LDH APAD/NBT absorbance; at 2 µM; hits give high values. (In general: Counterscreens check selectivity or assay interference.)

The nature of assay [4]: inhibition of 3D7 malaria parasite growth – strain 3D7 (AID 2306).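 Also: 0% = DMSO wells and 100% = chloroquine plus artemisinin control wells.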 To be noted: P. falciparum 3D7 erythrocytic growth, LDH absorbance, 72 h; at 2 µM; hits give high values.
Assay [5] concerns the target Calcium-dependent protein kinase 1 (Plasmodium falciparum (isolate 3D7)) (UniProt P62344). Description: PfCDPK1 kinase inhibitors, biochemical, TCAMS library (AID 1159585; cut-off not given, nearly all actives have IC50 up to about 0.98 µM;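 also: inhibitors leave more ATP so luminescence rises with inhibition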). As to conditions: recombinant PfCDPK1, Kinase-Glo ATP depletion luminescence. (In general: Kinase-Glo reads ATP consumption through a luciferase reaction.)
For assay [6], the target named is Plasmodium falciparum protein kinase 6 (PK6, PF3D7_1337100) (UniProt Q8IDW1). The experiment in a line: PfPK6 kinase inhibitors, biochemical, TCAMS library (AID 1159586). As to conditions: recombinant PfPK6, Kinase-Glo ATP depletion luminescence.
In assay [7] the target is Protein kinase 7 (PK7), Plasmodium falciparum 3D7 (PF3D7_0213400) (UniProt Q7YTF7). Description: inhibition of Plasmodium PK7 catalytic activity – biochemical, TCAMS antimalarial set, Kinase-Glo luminescence (AID 1159587). As to conditions: recombinant PfPK7, Kinase-Glo ATP depletion luminescence.
Assay [8] deals with Calcium-dependent protein kinase 4 (Plasmodium falciparum (isolate 3D7)) (UniProt Q8IBS5). The experiment in a line: PfCDPK4 kinase inhibitors, biochemical, TCAMS library (AID 1159588; cut-off not given, nearly all actives have IC50 up to about 0.91 µM). To be noted: recombinant PfCDPK4, Kinase-Glo ATP depletion luminescence.

The structures appear in SMILES notation. A number with no mark means an inactive call. For part of these data: Measured potencies and affinities stand elsewhere. Activity calls are given as the source filed them. Unless noted, no rule for the calls is given here.

Protein kinase 7 (PK7), Plasmodium falciparum 3D7 (PF3D7_0213400), sequence (Q7YTF7 1-343): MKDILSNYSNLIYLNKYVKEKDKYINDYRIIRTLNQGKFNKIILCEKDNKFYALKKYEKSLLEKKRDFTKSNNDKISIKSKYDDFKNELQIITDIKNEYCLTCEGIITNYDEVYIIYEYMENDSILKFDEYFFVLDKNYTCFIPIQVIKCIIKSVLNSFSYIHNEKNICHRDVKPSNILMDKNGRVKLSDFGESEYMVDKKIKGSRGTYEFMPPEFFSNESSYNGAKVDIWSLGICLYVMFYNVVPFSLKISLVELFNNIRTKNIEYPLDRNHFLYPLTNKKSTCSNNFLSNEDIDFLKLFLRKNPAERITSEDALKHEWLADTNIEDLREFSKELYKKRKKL
L-lactate dehydrogenase (Plasmodium falciparum (isolate CDC / Honduras)), sequence (Q27743 whole entry, looked up): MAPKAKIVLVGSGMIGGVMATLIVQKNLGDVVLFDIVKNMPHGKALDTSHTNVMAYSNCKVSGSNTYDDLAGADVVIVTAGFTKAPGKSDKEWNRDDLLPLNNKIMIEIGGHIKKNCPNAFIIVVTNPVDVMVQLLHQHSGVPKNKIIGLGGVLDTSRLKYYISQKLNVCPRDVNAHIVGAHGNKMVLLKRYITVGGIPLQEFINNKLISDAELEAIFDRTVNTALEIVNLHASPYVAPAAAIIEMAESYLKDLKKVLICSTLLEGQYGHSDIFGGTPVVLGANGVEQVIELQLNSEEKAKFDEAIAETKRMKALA
Calcium-dependent protein kinase 1 (Plasmodium falciparum (isolate 3D7)), sequence (P62344 whole entry, looked up): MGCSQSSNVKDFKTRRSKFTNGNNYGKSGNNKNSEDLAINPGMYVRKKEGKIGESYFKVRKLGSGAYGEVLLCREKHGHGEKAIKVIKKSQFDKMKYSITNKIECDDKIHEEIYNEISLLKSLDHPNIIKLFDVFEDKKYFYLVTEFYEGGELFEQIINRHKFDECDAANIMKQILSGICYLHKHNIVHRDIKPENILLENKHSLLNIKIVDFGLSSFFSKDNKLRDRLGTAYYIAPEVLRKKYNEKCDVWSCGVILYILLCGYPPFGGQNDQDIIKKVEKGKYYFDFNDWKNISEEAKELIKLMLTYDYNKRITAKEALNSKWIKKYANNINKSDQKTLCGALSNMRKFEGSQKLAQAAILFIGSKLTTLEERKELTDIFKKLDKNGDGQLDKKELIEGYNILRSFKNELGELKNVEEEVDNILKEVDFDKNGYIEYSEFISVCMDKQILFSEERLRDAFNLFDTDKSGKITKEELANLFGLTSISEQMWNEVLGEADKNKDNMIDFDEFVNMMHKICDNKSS
Plasmodium falciparum protein kinase 6 (PK6, PF3D7_1337100), sequence (Q8IDW1 1-305): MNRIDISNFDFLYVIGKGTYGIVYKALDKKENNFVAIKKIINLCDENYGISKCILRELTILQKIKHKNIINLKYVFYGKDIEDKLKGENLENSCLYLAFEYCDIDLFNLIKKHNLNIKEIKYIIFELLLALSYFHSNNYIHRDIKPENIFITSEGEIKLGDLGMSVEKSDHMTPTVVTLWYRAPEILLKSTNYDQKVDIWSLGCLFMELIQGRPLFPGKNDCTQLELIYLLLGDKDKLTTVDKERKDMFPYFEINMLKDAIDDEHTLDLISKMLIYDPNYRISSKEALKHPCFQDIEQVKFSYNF
Calcium-dependent protein kinase 4 (Plasmodium falciparum (isolate 3D7)), sequence (Q8IBS5 whole entry, looked up): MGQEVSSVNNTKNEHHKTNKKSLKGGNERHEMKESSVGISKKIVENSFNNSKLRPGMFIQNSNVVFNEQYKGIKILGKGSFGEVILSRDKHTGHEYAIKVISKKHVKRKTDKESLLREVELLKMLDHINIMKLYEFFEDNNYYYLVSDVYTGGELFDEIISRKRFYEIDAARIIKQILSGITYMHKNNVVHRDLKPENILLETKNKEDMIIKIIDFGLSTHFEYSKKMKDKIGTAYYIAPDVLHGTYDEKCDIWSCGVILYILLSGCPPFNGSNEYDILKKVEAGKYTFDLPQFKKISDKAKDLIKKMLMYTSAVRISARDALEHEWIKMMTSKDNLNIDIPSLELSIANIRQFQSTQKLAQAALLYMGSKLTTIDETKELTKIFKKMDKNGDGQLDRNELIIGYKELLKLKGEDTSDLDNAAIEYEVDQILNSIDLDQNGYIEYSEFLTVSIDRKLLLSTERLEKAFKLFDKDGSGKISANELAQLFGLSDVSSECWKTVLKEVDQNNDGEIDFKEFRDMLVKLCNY

As to `Nc1ccc(Oc2ccc(Cc3cnc(N)nc3N)cc2)cc1`, the growth inhibition in assay [1] is 5%; in assay [4], 86% (active). The inhibition was 10% in assay [2] and -3% in assay [3]. Further, the outcome in assay [5], in assay [6], in assay [7] and in assay [8] was inactive.
As for `CCCCCCc1cc2cc(-c3csc(C=Cc4ccccc4)n3)c(=O)oc2cc1O`, the growth inhibition in assay [1] was 75% (active); in assay [4], 96% (active). The inhibition is 17% in assay [2] and 2% in assay [3]. The result in assay [5], in assay [6], in assay [7] and in assay [8] was inactive.
With `Cc1cc(-c2cnc(N)c(-c3ccc(N4CCN(C)CC4)cc3)c2)cc(C)c1O`, the results for the growth inhibition in assay [1] and in assay [4] were 99% (active) and 101% (active), respectively. For the same compound, the values for the inhibition in assay [2] and in assay [3] were 3% and -5%, respectively. In addition, the outcome in assay [5], in assay [6], in assay [7] and in assay [8] was inactive.
With `C=CCc1cc(C2CCN(CCCCNC(=O)c3ccc(-c4ccc(C#N)cc4)cc3)CC2)c(OCC(N)=O)c2c1CCCC2`, the growth inhibition in assay [1] was 92% (active); in assay [4] it was 101% (active). Moreover, the results for the inhibition in assay [2] and in assay [3] were 43% and -6%, respectively. In addition, the result in assay [5], in assay [6], in assay [7] and in assay [8] was inactive.
Regarding `Cc1[nH]c(C)c(-c2ccc(CCc3ccc(F)cc3F)cc2)c(=O)c1Br`, the growth inhibition is 98% (active) in assay [1] and 97% (active) in assay [4]. The figures for the inhibition in assay [2] and in assay [3] were -5% and -3%, respectively. The outcome in assay [5], in assay [6], in assay [7] and in assay [8] was inactive.
On to `COc1cc(N)c(Cl)cc1C(=O)NCC1CCN(c2nc(C)cc(C)n2)CC1`, for which the growth inhibition in assay [1] was 95% (active); in assay [4], 96% (active). Further, the inhibition is -6% in assay [2] and 4% in assay [3]. Also, the result in assay [5], in assay [6], in assay [7] and in assay [8] was inactive.
On to `O=[N+]([O-])c1ccc(Nc2nc(NN=Cc3cccc(O)c3)nc(N3CCCC3)n2)cc1`, for which the growth inhibition is 9% in assay [1] and 88% (active) in assay [4]. Besides, the inhibition in assay [2] was -6%; in assay [3], -5%. Also, the outcome in assay [5], in assay [6], in assay [7] and in assay [8] was inactive.
Turning to `Cc1[nH]c(C)c([N+](=O)[O-])c(=O)c1-c1ccc(Oc2ccc(OC(F)(F)F)cc2)cc1`, the growth inhibition in assay [1] and in assay [4] was 97% (active) throughout. Besides, the inhibition in assay [2] and in assay [3] was -2% each time. The outcome in assay [5], in assay [6], in assay [7] and in assay [8] was inactive.
With `CC(C)CCNC(=O)C1Cc2c([nH]c3ccc(Br)cc23)C2(CCN(CCc3ccccc3)CC2)N1` (centres undefined), the results for the growth inhibition in assay [1] and in assay [4] were 61% (active) and 101% (active), respectively. Further, the inhibition in assay [2] was 25%; in assay [3], 2%. Also, the outcome in assay [5], in assay [6], in assay [7] and in assay [8] was inactive.
`CCOc1ccc2c(NN=Cc3cccc(OC)c3)cc(C)nc2c1`: the values for the growth inhibition in assay [1] and in assay [4] were 81% (active) and 97% (active), respectively. Besides, the inhibition in assay [2] was 38%; in assay [3] it was -5%. In addition, the outcome in assay [5], in assay [6], in assay [7] and in assay [8] was inactive.
As to `CNC(=O)/C=C/c1cc(NC(=O)Nc2ccnc3c(Br)cccc23)ccc1OC`, the growth inhibition was 68% (active) in assay [1] and 95% (active) in assay [4]. In addition, the inhibition in assay [2] is 12%; in assay [3], 1%. Also, the result in assay [5], in assay [6], in assay [7] and in assay [8] was inactive.
For the compound `CCN(CC)CCN(Cc1ccc(-c2ccc(C(F)(F)F)cc2)cc1)C(=O)Cn1c(CCc2ccc(F)c(F)c2)nc(=O)c2ccccc21`, the growth inhibition in assay [1] was 62% (active); in assay [4], 99% (active). The inhibition in assay [2] was 31%; in assay [3], 3%. Besides, the result in assay [5], in assay [6], in assay [7] and in assay [8] was inactive.
In the case of `CCCCCN1CCC(NS(=O)(=O)c2cccc(C(=O)Nc3ccc(C(F)(F)F)cc3)c2)C1` (centres undefined), the growth inhibition in assay [1] is 5%; in assay [4] it was 95% (active). Further, the inhibition in assay [2] was 45%; in assay [3], -3%. Also, the result in assay [5], in assay [6], in assay [7] and in assay [8] was inactive.
Turning to `COC(=O)c1cccc(CNCc2cccc(-c3csc(-c4nc5ccccc5[nH]4)c3)c2)c1`, the growth inhibition in assay [1] was 44%; in assay [4] it was 102% (active). Moreover, the inhibition in assay [2] was -7%; in assay [3], 0%. Besides, the outcome in assay [5], in assay [6], in assay [7] and in assay [8] was inactive.
For `CC1CCN(Cc2c(O)ccc3c(=O)c(-c4nc5ccccc5s4)c(N)oc23)CC1`, the growth inhibition was 99% (active) in assay [1] and 98% (active) in assay [4]. Moreover, the figures for the inhibition in assay [2] and in assay [3] were 2% and -6%, respectively. Moreover, the outcome in assay [5], in assay [6], in assay [7] and in assay [8] was inactive.
As to `CCSc1nnc(C2CCCN(CC(=O)Nc3cc(C(F)(F)F)ccc3Cl)C2)n1CC` (centres undefined), the growth inhibition in assay [1] was 96% (active); in assay [4] it was 99% (active). Also, the inhibition in assay [2] was 0%; in assay [3], 5%. Further, the outcome in assay [5], in assay [6], in assay [7] and in assay [8] was inactive.
As to `c1ccc(C2CCN(Cc3ccc(-c4c[nH]c5nc(NC6CCCC6)ncc45)cc3)CC2)cc1`, the growth inhibition was 9% in assay [1] and 82% (active) in assay [4]. Also, the results for the inhibition in assay [2] and in assay [3] were 39% and -1%, respectively. The outcome in assay [5], in assay [6], in assay [7] and in assay [8] was inactive.
As to `COc1ccc2nccc([C@@H](O)CN3CCC(NCCOc4ccccc4C(F)(F)F)CC3)c2c1`, the growth inhibition was 95% (active) in assay [1] and 98% (active) in assay [4]. For the same compound, the figures for the inhibition in assay [2] and in assay [3] were 2% and -5%, respectively. In addition, the outcome in assay [5], in assay [6], in assay [7] and in assay [8] was inactive.

A word on the inhibition: it is the drop in the measured response relative to a control, in per cent.
